Reference: ChEMBL document CHEMBL3988442, “University of Dundee, Small-Polar-MMV Screening Library” (2021)
Hit rate of the full screen: of about 48,000 compounds, about 13,000 (27%) showed an effect of 50% or more. Some of the results follow.

What follows are compounds tested on Wolbachia pipientis (assay: Anti-Wolbachia Cell-Based Screen). Conditions: 5 µM.
Format: functional
Design: scale not given: in the data most compounds retested in dose-response had high values

SMILES	Percent Effect
Cc1ccc2c(c1)nc1n2[C@@H](CNC(=O)c2cncnc2)COC1	-17.88%
Cc1nsc(N2CCCN(C(=O)NCc3cccnc3)CC2)n1	-3.745%
Cc1ccccc1CN(C)C(=O)CN1CCCCC1Cn1cncn1 (configuration not stated)	13%
O=C(CCn1cncn1)NCC(c1ccco1)N1CCCC1 (configuration not stated)	144.5%
CCN(CCO)C(=O)C1CCC(=O)N(CCc2cccc(F)c2)C1 (configuration not stated)	-9.721%
COc1ncccc1C(=O)N1CCCC1c1c(C)nn(C)c1Cl (configuration not stated)	89.91%
CN(C)c1ccc(C2CCN(c3cnccn3)CC2)nc1	110.3%
COCCC(=O)N1CCCC1c1csc(Nc2ccccn2)n1 (configuration not stated)	105.2%
NC(=O)NCC(=O)N1CCCC(c2nccn2Cc2ccncc2)C1 (configuration not stated)	-11.58%
c1cc(C2CCCN2Cc2nnnn2C2CC2)cs1 (configuration not stated)	-19.47%
Cc1ccc(=O)n(CC(=O)N(C)Cc2csc(-c3cccs3)n2)n1	-12.57%
CS(=O)(=O)N1CCOCC12CCN(Cc1ccoc1)CC2	122%
COc1ccc([C@@H]2CN(Cc3ccncc3)C[C@H]2N(C)C)cc1	115.9%
CC(=O)Nc1nc(CN2CCCC2Cn2cncn2)cs1 (configuration not stated)	-0.3919%
Cc1c(-c2nnc(SCC(=O)O)n2C(C)c2ccccc2)cnn1C (configuration not stated)	8.856%
O=c1c2cccc(F)c2ncn1CCN1CCNCC1	-5.542%
CCc1cnc(N2CCc3cc(C(=O)NC)c(N(C)C)nc3CC2)nc1.O=C(O)C(F)(F)F	91.47%
CC(c1nc(C2CC2)no1)N1CCC(NS(=O)(=O)c2cccs2)CC1 (configuration not stated)	7.931%
O=C(CN1CCCC1Cn1cncn1)NCCOc1cccc(F)c1 (configuration not stated)	0.2795%
CNC(=O)[C@H]1C[C@@H]2CN(S(=O)(=O)c3ccccc3)C[C@@H]2N1C(C)=O	-8.592%
CC(C)CN1CCC2(CCN(Cc3nccs3)CC2)C1=O.O=C(O)C(F)(F)F	1.148%
CSCCc1nc(-c2ccc3c(c2)OCO3)n(C)n1	-7.384%
Nc1nccc(N2CCCC(CO)(CCOc3ccccc3)C2)n1 (configuration not stated)	-20.36%
CC(C)(C)C1CCC(NCCN2CCOCC2)CC1 (configuration not stated)	-13.34%
COc1ccc2c(c1)C(=O)CC1(CCN(Cc3ccc(F)cc3)CC1)O2	107.4%
CCC(=O)NCc1cc(C2CC2)n(C2CCCC2)n1	-1.631%

SMILES	Percent Effect
CN(C)c1ccc(C(=O)NCCCc2ccccn2)cn1	11.7%
CCCn1ccnc1SCC(=O)NC(Cc1ccccc1)C(C)=O (configuration not stated)	22.6%
FC(F)Oc1ccc(CNCc2cc(Br)c3c(c2)OCO3)cc1	-6.924%
Cn1cccc1CNCC1CCCn2cc(C(C)(C)C)nc21 (configuration not stated)	4.297%
CCN(Cc1nonc1C)C(=O)c1ccc(Br)o1	1.066%
O=C(C1SCCc2sccc21)N1CCCCC1 (configuration not stated)	1.977%
CN(C)c1cc2c(nn1)CCN(C(=O)C1COc3ccccc3C1)C2 (configuration not stated)	-4.709%
Cc1cnn(CC2CCCCN2Cc2nnc(-c3ccco3)o2)c1 (configuration not stated)	2.932%
CC(Cc1cnccn1)NC(=O)c1cccc(CC2CCNCC2)c1 (configuration not stated)	-6.406%
O=C(c1ccnc(CC2COc3ccccc3C2)c1)N1CCCC1 (configuration not stated)	99.57%
CNCc1n[nH]c(=O)n1-c1ccccc1Oc1ccccc1	-7.871%
COCC1CN(C(=O)c2cccc(C)n2)Cc2ncnn2C1 (configuration not stated)	-6.948%
COCCN(C(=O)c1cc(-c2ccc(C)s2)[nH]n1)C1CC1	0.109%
CC(Sc1nc(N)cc(N)n1)c1nc(C(C)(C)C)no1 (configuration not stated)	6.059%
N#Cc1c(SCCN2CCCCC2)sc2c(O)cc(O)nc12	98.27%
Cn1cc(CN2CCCN(CCCc3ccccc3)CC2)cn1	4.066%
CN(CC(=O)N1CCCCC1c1nc(C(C)(C)C)cs1)C1CC1 (configuration not stated)	131.5%
O=C(NCC1(Sc2ccccc2)CC1)c1c[nH]nn1	96.18%
CCNC(=O)NC1CCC(Oc2ccccc2C#N)CC1 (configuration not stated)	4.038%
CCn1c(Cn2ccnc2)nnc1C1CCN(Cc2ccc(C)o2)CC1	-1.566%
CN(C)C1CCN(C(=O)C2SCCc3ccccc32)CC1 (configuration not stated)	-22.58%
Cc1ncc2c(n1)CN(CC(=O)N1CCc3sccc3C1)CC2	-8.865%
CCS(=O)(=O)N1CC[C@]2(C[C@@H](OCC3CC3)CO2)C1	-6.112%
CCN1CC(C(=O)NCc2ccnc(-n3ccnc3C)c2)CC1=O (configuration not stated)	5.504%
COc1ccccc1C1CNCCN1C(C)=O (configuration not stated)	170.5%
CCn1ncc2c1CCCC2NCc1cscn1 (configuration not stated)	-5.451%

SMILES	Percent Effect
Cn1cc(C(=O)N(Cc2ccco2)Cc2cccs2)ccc1=O	-5.076%
Cc1ccc(CNC(=O)NC(C)Cn2cccn2)cn1 (configuration not stated)	102.7%
Cc1cc(C)n(C2CCCN(C(=O)c3cc(C(N)=O)cs3)C2)n1 (configuration not stated)	143.1%
Cc1ccc(C(=O)NCCS(=O)(=O)Cc2ccccc2)c(=O)[nH]1	-6.765%
COc1ccccc1OCC(=O)Nc1ncccc1C	-10%
Cc1nc(Nc2nccs2)cc(C2CCCN2C2CCOCC2)n1 (configuration not stated)	-3.7%
CN(C)S(=O)(=O)N1CCN(C(=O)OC(C)(C)C)CC12CCCCC2	120.5%
Cc1cnc(N2CCC3(CCC(C(=O)NC(C)C)OC3)CC2)nc1 (configuration not stated)	-9.523%
CC(C)c1noc(CCC(=O)NC(C)c2nnc3n2CCCCC3)n1 (configuration not stated)	-3.569%
COCCOc1ncccc1C(=O)N(C)c1nccs1	-66.02%
Cc1cccc(C)c1C(=O)N1C[C@@H](CN2CCOCC2)[C@@H](CO)C1	-12.05%
COc1ccc(C(=O)N2C[C@@H](C)[C@@](C)(O)C2)cc1N1CCOCC1	-1.788%
CSCC(=O)N[C@H]1CN(CC2CCOCC2)C[C@@H]1c1ccccc1	6.905%
CCc1nc(-c2cncnc2C2CCNC2)no1 (configuration not stated)	125.4%
CC(C)C1CN(c2ncccn2)CCC(=O)N1Cc1ccc(F)cc1 (configuration not stated)	-1.405%
CN(C)CCNC(=O)[C@H]1C[C@@H]2CN(C(=O)NC3CCCC3)C[C@H]1O2.O=C(O)C(F)(F)F	6.498%
CN1CCN(C2COC3(CCN(CC4CC4)CC3)C2)CC1.O=C(O)C(F)(F)F.O=C(O)C(F)(F)F.O=C(O)C(F)(F)F (configuration not stated)	-10.32%
CC(C)CN1CC(C(=O)NCCc2c[nH]cn2)CC1=O (configuration not stated)	10.41%
COCc1ncn(Cc2nc(-c3ccc(OC)c(OC)c3)oc2C)n1	7.274%
O=C(Nc1cccc(CNCc2cccs2)c1)C1CCCC1	0.6832%
CCOc1ccccc1C(C(=O)O)N(C)Cc1nc(C)c[nH]1 (configuration not stated)	110.9%
O=C(O)C(F)(F)F.O=S(=O)(C1CC1)N1C[C@H]2CCC[C@@]2(COc2ccccn2)C1	2.736%
CN1CCO[C@@H]2CN(S(=O)(=O)c3ccc(F)cc3)CC[C@@H]2C1.O=C(O)C(F)(F)F	-6.683%
Cc1ncc(CNC(=O)CCc2c(C)noc2C)c(C2CCCN2C)n1 (configuration not stated)	116.8%
CO[C@H]1CC[C@H]2[C@H]1OCCN2C(=O)C1=CCCC1	2.583%
Cn1ccnc1CN1CCCN(C(=O)c2ccc3ccccc3c2)CC1	100.6%

SMILES	Percent Effect
COc1c(C2CCCN2C(=O)c2ccc(C#N)cc2)c(C)nn1C (configuration not stated)	98.09%
CC(C)CN1CC(O)CN(S(=O)(=O)c2ccccc2)CC1=O (configuration not stated)	100.2%
CCc1nc(CN2CCCN(C(=O)CC3CCCC3)CC2)cs1	-10.08%
Cc1ccc(CN(C)C(=O)CN2CCCC2c2cnn(C)c2)o1 (configuration not stated)	-1.976%
O=C(NCC1CCS(=O)(=O)C1)Nc1ccccn1 (configuration not stated)	11.69%
CCOCCCNC(=O)c1nn(CC)cc1Cl	13.91%
CCOC(=O)[C@H]1[C@@H](O)C(=O)N(C)C12CCN(C(=O)CC1CCCC1)CC2	108.5%
CCS(=O)(=O)N1CCC2(CCN(Cc3nccs3)CC2)CC1.O=C(O)C(F)(F)F	12.02%
CN(CC(N)=O)Cc1cc(Cl)cc2cccnc12	-12.39%
O=C(NCCn1ccnc1)c1csc2c1CCCC2	1.844%
CN1CCn2c(-c3cccc(F)c3)cnc2C12CCN(CC1CC1)CC2.O=C(O)C(F)(F)F.O=C(O)C(F)(F)F.O=C(O)C(F)(F)F	-9.47%
Cc1ccc(C2=CCN(C(=O)C3CCN(C)C(=O)C3)CC2)cc1 (configuration not stated)	92.67%
Cc1nc(C(C)C)cc(N2CCC3(CCC(=O)N(CC4CC4)C3)CC2)n1	0.1735%
Cc1ccc(CN2CC3(CCNCC3)CCC2=O)c(F)c1F	-4.713%
CCN(Cc1ccco1)C(=O)NCC(c1cccs1)N(C)C (configuration not stated)	-4.593%
COc1c(F)cc(CN2CCCC3(CC2)CNC(=O)O3)cc1Cl (configuration not stated)	-2.576%
Cc1nonc1CN1CC[C@@](O)(C2CCOCC2)[C@H](C)C1	-5.747%
Cc1noc(C2CN(Cc3ccc4c(c3)CCO4)C2)n1.O=C(O)C(=O)O	22.63%
O=C(CCc1ccsc1)N1CCCC(n2cncn2)C1 (configuration not stated)	119.5%
O=C(O)C(F)(F)F.O=C(c1ccsc1)N1CCc2onc(COc3ccccn3)c2C1	-81.7%
c1ccc(CCCN2CC[C@H](c3nnc(-c4cccnc4)o3)C2)cc1	5.165%
Cc1cnn(CCNCc2nnc(-c3ccc(F)cc3)o2)c1	123.4%
Fc1ccccc1CC1CCN(Cc2nccs2)CC1	9.425%
Cn1cccc1C(=O)NC[C@H]1C[C@@H]2CN(C(=O)c3ccno3)C[C@H]2O1	1.866%
